High-throughput results as filed in PubChem.
HT1080NT lethal – qHTS for induction of synthetic lethality in tumor cells producing 2HG: qHTS for the HT-1080-NT fibrosarcoma cell line; HT-1080-NT fibrosarcoma viability, CellTiter-Glo ATP luminescence, 48 h; Potency, µM (top dose mostly 46.1 µM), for inactives: at the top dose activity, negative = less viability, usual class: cytotoxic; 360,000 tested, 1.6% active;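 also: NT is the 2HG producing partner of a matched IDH1 knockdown line; potency is read from the fitted curve at half-maximal effect; 0% = DMSO-treated cells and -100% = media-only wells without cells; nearly all actives have a fitted effect of over 55% in size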
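HT-1080-NT; 750 cells/well; 5% FBS RPMI; 48 h compound, 37 degrees C; CellTiter-Glo luminescence; curve fitting and curve-class assignment.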
IL1B secr inh – qHTS for Inhibitors of Inflammasome Signaling: IL-1-beta AlphaLISA Primary Screen; activity change, % at 57.5 µM; THP-1 LPS/ATP IL-1B secretion, AlphaLISA, 16 h; hits give low values; 360,000 tested, 4.7% active; in the data active = activity change below about -50%; inconclusive = mostly about -30% to -49%
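Secreted IL-1B measured by AlphaLISA bead assay after 16 h compound exposure of THP-1 cells; compounds (final up to 57.5 uM) added 1 h before LPS (250 ng/mL) and ATP (1.25 mM) stimulation; lower signal means less secretion.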
DT40 TDP1 no CPT – qHTS for Inhibitors of human tyrosyl-DNA phosphodiesterase 1 (TDP1): qHTS in cells in absence of CPT; DT40 Tdp1-/- hTDP1 cells, no CPT, ATP luminescence, 48 h; Potency, µM (top dose mostly 46.2 µM), for inactives: top-dose activity change, negative = growth inhibition, most hits filed as inhibitors; 420,000 tested, 15% active; AID 686978, 2013; also: potency is read from the fitted curve at half-maximal effect; nearly all actives have a fitted effect of over 55% in size
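Growth of hTDP1-complemented DT40 Tdp1-knockout cells is measured by ATP luminescence after at least 48 hr compound exposure at 37 °C, with DMSO substituting for the 20 nM CPT used in the parallel screen.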
DT40 TDP1 CPT – qHTS for Inhibitors of human tyrosyl-DNA phosphodiesterase 1 (TDP1): qHTS in cells in presence of CPT; 420,000 tested, 12% active; chicken DT40 Tdp1-/-;hTDP1 cells + 20 nM CPT, ATP luminescence, 48 h; Potency, µM (highest dose often 46.2 µM), inactives show at the top dose activity change, negative = growth inhibition, hits mostly inhibitors; also: potency is read from the fitted curve at half-maximal effect; nearly all actives have a fitted effect of over 55% in size
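Chicken DT40 Tdp1-/- cells stably complemented with human TDP1 were seeded at 400 cells/well in medium containing 20 nM camptothecin, exposed to pin-transferred compounds, and grown at 37 °C for at least 48 hr. Viability was read as ATP luminescence.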
HT1080 IDH1KD tx – qHTS for induction of synthetic lethality in tumor cells producing 2HG: qHTS for the HT-1080-IDH1KD cell line | HT-1080 IDH1 knockdown viability, ATP luminescence, 48 h | Potency, µM (titrated, usually from 46.1 µM), inactives show at the highest dose activity, negative = toxicity, hits mostly cytotoxic | 360,000 tested, 2% active;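 also: potency is read from the fitted curve at half-maximal effect; 0% = DMSO wells and -100% = cell-free medium wells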
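CellTiter-Glo luminescence after 48 h compound exposure at 37 degrees C of IDH1-knockdown HT-1080 cells in 5% FBS RPMI. %Activity scaled between DMSO wells and cell-free media wells, with curves fitted and assigned curve classes.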
Numbers without * were called inactive; ? = inconclusive; . = no result given; [ ] = dose if it differs, or a comment. A selection: hits, their analogues and other compounds. The true share with any hit is near 19%. Unless noted, calls follow the shape of the dose curve; as a rule, active = well fitted curve in the direction sought with a large enough effect; inconclusive = small, poorly fitted or top-dose-only effect, or another doubt; inactive = no such curve, though single readings can be large; an effect the other way counts as inactive or inconclusive. Unless noted, % is scaled to controls: 0 for no effect and ±100 for the full control effect.

SMILES | HT1080NT lethal | IL1B secr inh | DT40 TDP1 no CPT | DT40 TDP1 CPT | HT1080 IDH1KD tx
COc1ccccc1OCC(=O)Nc1ccc(N2CCCCC2)cc1 | 15% | -2 | -24% | ? | 3%
Cc1ccc(NC(=O)Nc2nnc(N(CC(C)C)CC(C)C)s2)cc1Cl | . | . | 16µM* | 9.2µM* | .
COc1ccc(C2c3ccc(O)cc3Oc3ncn(CCCO)c(=N)c32)cc1 (centres undefined) | -5% | -14 | ? | -28% | -14%
COc1ccc(CN(CCCN2CCOCC2)C(=O)Nc2cccc(Cl)c2)cc1OC | -1% | -14 | ? | -21% | -8%
Cn1c(=O)n(C)c2cc(NS(=O)(=O)c3ccc(C(C)(C)C)cc3)ccc21 | -22% | 8 | 18µM* | 18µM* | ?
CN(Cc1ccccc1)S(=O)(=O)c1ccc(Cl)c(C(=O)N2CCOCC2)c1 | 1% | 25 | 21µM* | 18µM* | -3%
COc1cccc(CNC(=O)c2cccc(-n3c(C)nc4cccnc43)c2C)c1 | . | . | ? | 21µM* | .
Cn1c(=O)c2c(nc(CN3CCC(C(N)=O)CC3)n2Cc2c(F)cccc2Cl)n(C)c1=O | -5% | -10 | 0% | 1% | -1%
CCCC(NCC(O)COc1ccc(-c2ccccc2)cc1)c1ccccc1 (centres undefined) | -27% | -77* | 4.1µM* | 7.3µM* | 13µM*
COC(=O)C1(Cc2cc(-c3ccc(Cl)cc3)no2)CCN(C(=O)OC(C)(C)C)CC1 | ? | ? | 18µM* | ? | -6%
COc1cccc(C2=NC(C)(C)NC(c3ccccc3O)C2)c1 (centres undefined) | 0% | ? | 18µM* | 15µM* | -5%
CC(C)[C@@H](CO)NS(=O)(=O)c1ccc(Br)cc1F | 6% | -7 | -18% | 6% | 8%
O=C(c1ccc(Cl)cc1)C1CCCN(Cc2ccc(Oc3ncccn3)cc2)C1 (centres undefined) | -3% | -3 | -85% | ? | -1%
COc1ccc(C(=O)COC(=O)C2CCN(c3ccc(C(F)(F)F)cn3)CC2)c(OC)c1 | 18% | 17 | 21µM* | ? | 14%
COc1ccc(C)cc1NS(=O)(=O)c1cnc(N)nc1 | . | . | -4% | 2% | .
Cn1c(SCCS(=O)(=O)c2ccc(Cl)cc2)nnc1-c1ccccc1 | -7% | 3 | ? | ? | -2%
Cc1ccc(O)c(-c2cc(-c3ccccc3C)[nH]n2)c1 | -3% | -95* | ? | ? | -11%
C=CCC(NCc1ccccc1)c1ccc(Cl)cc1 (centres undefined) | -6% | -15 | 13µM* | ? | -3%
O=C(NCCc1ccccc1)c1cccc2c1C(=O)c1ccc(N3CCOCC3)cc1S2(=O)=O | 0% | 1 | ? | ? | 0%
COc1ccccc1CNC(=O)c1cccc(S(=O)(=O)N2CCN(c3ccc(F)cc3)CC2)c1 | -7% | -7 | 12µM* | ? | -12%
Cc1cc(C(=O)NCCN2Cc3ccccc3OC(c3ccccc3F)C2)no1 (centres undefined) | . | . | -10% | -4%[9.04 µM] | .
Cc1cccc(Oc2ccc3c(c2)cc(C(=O)O)n3C)c1 | 2% | -6 | 17% | -5% | -5%
CCc1ccccc1NC(=O)CSc1nc2c(oc3ccccc32)c(=O)n1-c1ccccc1 | . | . | 18µM* | 23µM* | .
COCCNc1c(-c2cc3ccc(C)c(C)c3[nH]c2=O)nc2ccccn12 | 9% | -59* | 18µM* | ? | 6%
COc1ccc(OC)c(NC(=O)CSc2nc3c(c(=O)n(C)c(=O)n3C)n2C)c1 | -4% | 12 | -7% | -26% | 9%
SMILES | HT1080NT lethal | IL1B secr inh | DT40 TDP1 no CPT | DT40 TDP1 CPT | HT1080 IDH1KD tx
COc1ccc(CC(=O)Nc2cc(S(=O)(=O)N3CCCCC3)ccc2OC(C)C)cc1OC | -6% | -1 | 21µM* | ? | -6%
CCN(C(=O)c1cc2c(=O)oc3ccc(C)cc3c2s1)c1ccccc1F | . | . | 21µM* | ? | .
CCOc1ccc2nc(SCCNS(=O)(=O)c3ccccc3)sc2c1 | ? | -68* | 16µM* | -28% | ?
CCOc1ccc(OCC)c(-c2c(=O)n(OCc3ccccc3Br)c3ccccc3[n+]2[O-])c1 | -1% | -28 | 8.9µM* | 10µM* | -24%
O=C1NC(=Nc2ccccc2)S/C1=C/c1cccs1 | -4% | 25 | ? | -17% | -7%
O=C(c1cc(-c2ccncc2)nc2ccccc12)N1CCN(c2ccccc2O)CC1 | -4% | -3 | ? | ? | -5%
O=C(CCSCCc1ccccn1)Nc1cccc([N+](=O)[O-])c1 | -7% | 0 | -20% | -4% | 2%
CCCn1c(CCC(=O)Nc2ccccc2OC)nc2cccnc21 | . | . | ? | -19% | .
Cc1ncc(CO)c(/C=N/NC(=O)c2ccc(O)cc2)c1O | 7% | 0 | -8% | 1% | 17%
COc1ccc(/C=C/C(=O)c2cc3cccc(OC)c3oc2=O)cc1 | -18% | -19 | 23µM* | ? | 0%
CCCc1nc2nc(C)c(NS(=O)(=O)c3ccc(C4CCCCC4)cc3)c(=O)n2[nH]1 | 0% | 18 | -7% | 7% | -1%
COc1cc(C)c(CN2C[C@H](Sc3ccccn3)C[C@H]2C(=O)N(C)C)cc1C | . | . | ? | -43% | .
O=C(O)CCc1nnc(SCC(=O)Nc2cccc(C(F)(F)F)c2)[nH]c1=O | 2% | 8 | -21% | 3% | -5%
CCc1cc(Cl)c(OC)c(C(=O)NC[C@@H]2CCCN2CC)c1O | ? | -7 | 26µM* | ? | ?
COc1ccc(CN2C(=O)CCC2(C)c2nc3ccccc3[nH]2)cc1 (centres undefined) | 23% | 2 | 18% | 19% | 22%
N#Cc1c(-c2ccccc2)cc(-c2ccccc2)nc1SCC(O)CS(=O)(=O)Cc1ccc(Cl)cc1 (centres undefined) | . | . | 3.3µM* | 8.2µM* | .
O=c1c(-c2ccco2)nc2ccccc2n1C(c1ccccn1)c1nc2ccccc2[nH]1 (centres undefined) | -18% | 0 | ? | ? | -7%
C[C@H]1COC(=O)[C@@H](CC(=O)OC(C)(C)C)C/C=C\C[C@@H](CC(=O)N(CCO)Cc2ccccc2)C(=O)N1 | 11% | 19 | ? | ? | 15%
CCC(C)NCCOCCSc1ccc(Cl)cc1 (centres undefined) | 0% | -52* | ? | ? | -14%
O=C(Nc1ccccc1F)c1ccc2ncsc2c1 | 11% | -21 | -24% | -14% | 2%
COc1ccccc1Oc1ccnc2cc(Cl)ccc12 | -20% | 0 | ? | ? | -11%
CCOc1ccc(NC(=O)CSc2nc(C)c3c(c2C#N)CCCC3)cc1 | 7% | -15 | -24% | -4% | 0%
COc1ccc(/C=C/C(=O)NC(=S)NNC(=O)Cc2cccs2)cc1 | 15µM* | 71 | ? | 21µM* | 16µM*
